Inconclusive results are not listed. Where a call stands in place of a potency, no number is given. Active and inactive are the calls of the source. Calls come from the whole dose curve; as a rule, active = well fitted cell-killing curve with a large enough effect; inconclusive = small, poorly fitted or top-dose-only effect, or effect the other way; inactive = flat fitted curve, though single readings scatter. Peptide text beside a SMILES is read from it.
Potency is the fitted concentration of half-maximal effect.

A short description of the assay: MultiTox-Fluor Cytotoxicity Assay - LYMP1-002 - Live Cells (AID 955). As to conditions: LYMP1-002 lymphoblastoid live-cell protease fluorescence viability; series mostly up to 46.1 µM. From the text:
NIH Chemical Genomics Center [NCGC]
NIH Molecular Libraries Screening Centers Network [MLSCN]
National Institutes of Environmental Health Sciences [NIEHS]
National Toxicology Program [NTP]
We have developed a 1536-well cell-based assay for quantitative high throughput screening (qHTS) against a number of cell lines to determine in vitro cytotoxicity of small molecules. This particular assay uses a human lymphoblastoid cell line (LYMP1-002) purchased from Coriell Institute.
NCGC Assay Protocol Summary:
The MultiTox-Fluor Cytotoxicity Assay (Promega) is a homogeneous method to simultaneously measure the relative number of live and dead cells in culture by detecting changes in cell membrane integrity. There are two fluorogenic peptide substrates in the assay reagent. Viable cells are determined when the cell-permeant substrate (GF-AFC) enters the cell and is cleaved by protease from live cells resulting in liberated fluorophore. This live-cell protease activity restricted to viable cells is proportional to cell number. The dead cells are determined by using fluorogenic cell-impermeant peptide substrate (bis-AAF-R110) which cleaved by dead cell proteases leaking from damaged cell membrane.
Using the MultiTox-Fluor Cytotoxicity Assay, the relative number of live cells was measured in the lymphoblastoid cell line with complete culture medium following compound treatment for 16 hours. The assay was performed in opaque black Kalypsys 1536-well plates. In the screen, tetraoctylammonium bromide was used as positive control. Library compounds were measured for their ability to cause acute toxicity in the cell line, as reflected by a decrease in live cell protease activity, in a concentration-dependent manner. […] AC50 values were determined from concentration-response data modeled with the standard Hill equation.
qHTS protocol for MultiTox-Fluor Cytotoxicity assay
[Step] [Parameter] [Value] [Description]
1. Reagent; 5 uL; 2500 lymphoblastoid cells/well
2. Time; 5 hr; 37 C incubation
4. Controls; 23 nL; Tetraoctylammonium bromide 6.4pM to 92 uM
5. Time; 16 hr; 37 C incubation
6. Reagent; 5 uL; MuliTox-Fluor Assay reagent
7. Time; 60 min; Room Temperature
8. Detection; live-cell fluorescence (Ex/Em=405/510); EnVision plate reader
Keywords: cell viability, cytotoxicity, lymphoblastoid cell line, fluorescence, NTPHTS, NTPHTS_NCGC, NIEHS, EPA, DSSTox, MLSMR, MLSCN, NIH Roadmap, qHTS, NCGC
For `CS(=O)(=O)OCCCCOS(C)(=O)=O`, the Potency entry is “inactive”.
Under `Nc1ccc(S(N)(=O)=O)cc1` stands “inactive”; under `Cc1cc(O)c2c(c1)C(=O)c1cc(O)cc(O)c1C2=O`, “inactive”.
Regarding `CCCCC(CC)COC(=O)C(C#N)=C(c1ccccc1)c1ccccc1` (stereo not drawn), the Potency entry was “inactive”.
The result for `CCCc1cc(=O)[nH]c(=S)[nH]1` reads “inactive”; that for `CCc1nc(N)nc(N)c1-c1ccc(Cl)cc1`, “inactive”.
Consider `COc1c2occc2cc2ccc(=O)oc12`, for which the Potency result was “inactive”.
The result for `CN(C)c1ccc2nc3ccc(=[N+](C)C)cc-3sc2c1` reads 12.6 µM (active); that for `NS(=O)(=O)c1cc(C(=O)O)c(NCc2ccco2)cc1Cl`, “inactive”; that for `Cc1ccc(C)c(OCCCC(C)(C)C(=O)O)c1`, “inactive”.
Under `CC(=O)Nc1ccc(O)cc1` stands “inactive”; under `COC(=O)[C@H](Cc1ccccc1)NC(=O)[C@@H](N)CC(=O)O` (H-Asp-Phe-OMe), “inactive”; under `c1ccc2[nH]c(-c3cscn3)nc2c1`, “inactive”.

The values are drawn from PubChem BioAssay (NCATS).
